In all, about 68,000 compounds went through this assay and about 2,700 (4%) showed an effect of 50% or more. Many of the other results were omitted from the sample, so strong results are more common in it than they were.
test system: Plasmodium berghei; test: Screen against P. berghei liver stage (PbLuc), transformed with Luciferase, at 2uM; format: functional, HepG2; conditions: tested at 2 uM

| Structure (SMILES) | INHIBITION [%] |
| --- | --- |
| Cc1nn(C)c(Cl)c1C1CCCN1C(=O)c1ccc(C(N)=O)cn1 (centres undefined) | 68.24 |
| c1ccc(-c2ncc(CNC3CCc4ncnn4C3)cn2)cc1 (centres undefined) | 15.31 |
| Cc1nc(C(=O)N(C)[C@@H]2CCC[C@@H](Oc3ccccc3)[C@@H]2O)co1 | 9.47 |
| CC(C)CCN1CCCC12Cc1ccccc1CNC2=O (centres undefined) | -6.64 |
| Cc1cccc2c1OCCCC2NCc1nccn1Cc1ccccc1 (centres undefined) | 21.72 |
| O=S(=O)(c1ccccc1)N1CCC2(CCCN2Cc2cccc(Cl)c2)C1 (centres undefined) | 35.26 |
| Cn1cnc2c(N3CCCC3)nc(C3CCN(CC4CC4)CC3)cc21 | 25.94 |
| CC(C)Nc1ncnc2c1CCN(C(=O)[C@H]1CCCO1)CC2 | 35.89 |
| Cc1cc(C(=O)N2CCCS2(=O)=O)c(C)o1 | -15.41 |
| COCCCN(C)Cc1nc2c(cnn2C)c(=O)[nH]1 | -135.87 |
| CCN1CCN(CC(C)(O)c2cccc(C(F)(F)F)c2)CC1 (centres undefined) | 69.41 |
| O=C(CN1CC(c2ccccc2)CC1=O)N1CCC(c2ncc[nH]2)CC1 (centres undefined) | -63.6 |
| OC(CN1CCN(CC2CC2)CC1)c1ccc(Br)cc1 (centres undefined) | 50.32 |
| CCCC(NC(=O)NCc1cccc(N(C)C)n1)c1ccccn1 (centres undefined) | -40.08 |
| CN(C(=O)CCc1ccncc1)C1CCCN(CCc2ccccc2)C1 (centres undefined) | 42.17 |
| Cc1nc(CNCC2CCCN2c2cccnn2)no1 (centres undefined) | -12.31 |
| Cc1n[nH]c(C2CN(C(=O)c3ccc4c(c3)CCCC4)CCO2)n1 (centres undefined) | -1.87 |
| O=C1[C@H]2CN(Cc3ccccc3)C[C@H]2CN1c1cncnc1 | 37.15 |
| CS(=O)(=O)c1cncnc1C1CCCN(C(=O)Nc2ccc(F)cc2)C1 (centres undefined) | -0.7 |
| N#Cc1ccc(NCc2cccc(COC3CCOCC3)c2)nc1 | 66.24 |
| COC(=O)c1ccc(CN(C)C(=O)c2cnsn2)cc1 | -18.04 |
| O=C(NCc1cc[nH]n1)N1CCCCC(N2CCCC2)C1 (centres undefined) | 8.37 |
| CS(=O)(=O)c1nccn1Cc1ccc(OC(F)F)cc1 | -35.45 |
| CCN1CCc2c(cccc2NC(=O)CN(C)C2CCSC2)C1 (centres undefined) | 49.21 |
| Cc1ccc2c(n1)N(Cc1cccnc1)CCN(C1CCOCC1)C2 | -91.9 |
| CC(C)c1noc(CCCC(=O)N2CCN(Cc3cccnc3)CC2)n1 | 26.06 |

| Structure (SMILES) | INHIBITION [%] |
| --- | --- |
| Cc1cc(F)c(S(=O)(=O)N(C)CCn2cccn2)cc1F | 50.03 |
| COCCNC(=O)Cn1c(-c2cccc(F)c2)nc(C)c(CCO)c1=O | -4.75 |
| NC(=O)NCC1CCCCN1Cc1nc(-c2ccco2)no1 (centres undefined) | -3.06 |
| Cc1cc(C(=O)N2CCN(C(=O)CC(C)C)[C@@H]3CS(=O)(=O)C[C@@H]32)no1 | -57.02 |
| CC[C@@H]1N(Cc2nccs2)CCC[C@]12CCC(=O)N2CCOC | 65.26 |
| CC(C)N1CCN(C(=O)c2ccccc2NCc2cccnc2)CC1 | 8.73 |
| Cc1cncc(C(=O)N2C[C@@H](C(=O)O)[C@H](C(C)C)C2)c1 | 44.23 |
| CN(Cc1ccsc1)C(=O)c1n[nH]c(N)c1-c1ccccc1 | 8.75 |
| CCNC(=O)N1CCC(NC(=O)NCCc2cc(F)cc(F)c2)C1 (centres undefined) | 24.82 |
| CCc1nnc(NC(=O)c2ccc(C3CCCN3CC(C)C)s2)s1 (centres undefined) | 52.98 |
| O=C(N1CCCO1)[C@@]12CCO[C@@H]1CCN(Cc1cccs1)C2 | 17.31 |
| CN(CCc1ccccn1)C(=O)c1cnn(-c2ccccc2F)c1N | 4 |
| COCCN(CCN(C)C)C(=O)NC1CCc2ccccc2C1 (centres undefined) | 62.39 |
| CC(C)(C)c1nc(CN2CCN(C(=O)c3cnccn3)CC2)cs1 | 8.5 |
| O=C(C1=CCCC1)N1CC[C@]2(C[C@H](OCc3cccnc3)CO2)C1 | -8.81 |
| Cc1nnc(C(C)N(C)Cc2c(C)nn(-c3ccccc3C)c2C)o1 (centres undefined) | 29.39 |
| Cc1noc(C)c1C(=O)NCCN1CCN(S(C)(=O)=O)CC1 | -41.64 |
| CC(C)NC(=O)c1nnn(-c2cccc(C(F)(F)F)c2)c1N | 50.54 |
| CCC[C@H]1CN(Cc2cc(C#N)n(C)c2C)C[C@@H]1NS(=O)(=O)CC | 35.26 |
| CC(=O)NS(=O)(=O)c1ccc(F)c(C(F)(F)F)c1 | -38.34 |
| N#Cc1c(Cl)nsc1N1CCN(CC2CC2)CC1 | 20.88 |
| COc1cccc(-n2nnc(C(=O)N3CCCC(C)C3)c2C)c1 (centres undefined) | 5.91 |
| CS(=O)(=O)CCCC(=O)Nc1cc(-c2cccc(F)c2F)n[nH]1 | -5.98 |
| Cc1nc(CN2CCC(C(=O)O)(n3ccc(C(C)C)n3)CC2)co1 | 53.55 |
| CCc1cc(NCc2ccccc2CN2CCCC2)n2ncnc2n1 | -23.61 |
| N#Cc1c(Cl)nsc1NCc1cccnc1OC1CCCC1 | -59.9 |

| Structure (SMILES) | INHIBITION [%] |
| --- | --- |
| CC(C)c1noc(C(C)S(=O)(=O)Cc2nc(C3CC3)no2)n1 (centres undefined) | -17.22 |
| CCCn1ncc2c(C(=O)Nc3cnn(CC)c3C)cc(C3CC3)nc21 | 34.52 |
| Cc1ccccc1CN1CCCC1c1cccc(Nc2nccs2)n1 (centres undefined) | 15.61 |
| Cc1nn2c(nc1=O)-c1ccccc1NC2C(=O)O (centres undefined) | 24.05 |
| Cc1cc(CC(=O)N(C)Cc2cccc(OC(C)C)c2)n[nH]1 | -75.84 |
| CCOCCCC(=O)Nc1ccc(OCc2noc(C3CC3)n2)cc1 | 18.09 |
| Cc1ccc(CC(=O)N2CCCC(n3ccnc3C(C)C)C2)cn1 (centres undefined) | 28.65 |
| CC(C(=O)N1CCN(C(=O)c2ccc(F)cc2)CC1)n1ccnc1 (centres undefined) | 54.41 |
| CCOc1ncccc1C(=O)N1CCCC1Cn1nc(C)cc1C (centres undefined) | 11.95 |
| CC(NC(=O)Cn1cccn1)c1cccnc1 (centres undefined) | 42.58 |
| CCN(C)C[C@@H]1CN(S(=O)(=O)c2cccc(Cl)c2)C[C@@H]1CO | 55.36 |
| c1ccc(CN2CCN(C3CCOC4(CCOCC4)C3)CC2)nc1 (centres undefined) | -14.69 |
| O=C(Cn1cc(I)cn1)N1CCCC1 | 34.34 |
| CC(C)(NCCOc1ccc(CC#N)cc1)c1nccs1 | 56.89 |
| CCc1nccn1-c1cncc(C2CCN(C(=O)COC)CC2)n1 | 41.98 |
| Cc1ccc(C(=O)N2C[C@H]3CNC[C@H]3C2)cn1 | -53.62 |
| CC(Cn1cccn1)NC(=O)NCCc1cccnc1 (centres undefined) | 10.53 |
| O=C([C@@H]1COC[C@H]2CN(C3CCCC3)C[C@H]21)N1CCC(F)CC1 | 9.45 |
| CS(=O)(=O)c1ccc(C(=O)NCc2nc3cc(F)ccc3[nH]2)cc1 | 44.61 |
| COc1ncccc1CNC(=O)c1ccco1 | 51.46 |
| COc1ccc(OCc2cc(C(=O)N3CCOCC3)n[nH]2)c(Cl)c1 | 15.05 |
| Cc1ccc(CN2CCOC3(CCN(C(=O)N4CCCC4)CC3)C2)cc1 | 33.35 |
| O=C(C1CC(=O)N(c2ccccc2Br)C1)N1CCCCCC1 (centres undefined) | 57.51 |
| CC(CS(C)(=O)=O)N(C(=O)Nc1ccc(F)cc1F)C1CC1 (centres undefined) | -3.43 |
| CCOCCOC(C)C(=O)NCc1cn2cc(Cl)ccc2n1 (centres undefined) | 52.74 |
| Cc1oc(CN(C)C(=O)c2ccc(C(F)(F)F)cc2)cc1C(=O)O | 40.4 |

| Structure (SMILES) | INHIBITION [%] |
| --- | --- |
| CCc1ccc(C(=O)Nc2ccc(CC3CC(=O)NC3=O)cc2)s1 (centres undefined) | -3.62 |
| COCc1nc(C(=O)N2CCCC(n3ccnc3)C2)cs1 (centres undefined) | 28.54 |
| Cc1noc2nc(C3CCN(Cc4ccncc4)CC3)cc(C(F)F)c12 | 17.51 |
| Cc1cc(C(=O)NCCc2c(C)nn(C)c2C)nc(N2CCCCC2)n1 | 52.82 |
| c1cnnc(N2CCCC2CNCc2cscn2)c1 (centres undefined) | 4.19 |
| COc1ccc(C)cc1CN1CCOC(Cn2nc(C)nc2C)C1 (centres undefined) | 60.09 |
| CN(Cc1cccc(O)c1)C(=O)c1ccc(CCC(C)(C)O)cc1 | 19.75 |
| Cc1cc(C(F)(F)F)nn1CCCNC(=O)C1CCN(S(C)(=O)=O)CC1 | 40.25 |
| NC(=O)CCC1CCCN(c2ccnc3cc(F)ccc23)C1 (centres undefined) | 1.01 |
| Cc1nc(COC[C@@H]2CC[C@H]3[C@H](CCN3c3ncccn3)O2)cs1 | -8.23 |
| CS(=O)(=O)NCCN1CCCC1c1ccc(Cl)cc1 (centres undefined) | 8.42 |
| COc1ccc(C(C(=O)O)N2CCC(O)(c3cccnc3)CC2)cc1F (centres undefined) | -38.97 |
| Cc1ccc(CNC2CCCN(Cc3noc(C4CC4)n3)C2)s1 (centres undefined) | 54.29 |
| CCn1c2c(ccc1=O)CC(N)CC2 (centres undefined) | 13.38 |
| Cc1ccc(-c2c[nH]c([C@@H]3COCCN3Cc3cccnc3)n2)cc1 | 3.84 |
| Cc1ncsc1CCN(C)C(=O)CN1CCCCC1=O | 17.2 |
| Cc1nc(NC(=O)N2CCCC(N(C)C)C2)nn1C (centres undefined) | 15.68 |
| CCOCC1c2c(ncn2C)CCN1C(=O)c1cnc(C)cn1 (centres undefined) | -6.19 |
| CCn1c(SCC(=O)N2CCOCC2)nc2cc(C)[nH]c2c1=O | 33.58 |
| COCCN1CCO[C@H]2CN(C(=O)c3cccs3)C[C@H]21 | 13.26 |
| Cc1nc2c(C)cccc2cc1C(=O)N1CCC2(CCNCC2)CC1 | -10.67 |
| CCCc1nnc(NC(=O)N2CCCC(NC(C)=O)C2)s1 (centres undefined) | 52.08 |
| COc1ccc(CNC(=O)C(NC(=O)Cc2ccccc2)C(C)C)cn1 (centres undefined) | -129.64 |
| COCCN1C(=O)CC(N2CCN(c3ccc(F)cc3)CC2)C1=O (centres undefined) | 39.9 |
| CCC(=O)N1CCC2(CC1)CC(CC(=O)N(C)C)c1ccc(F)cc12 (centres undefined) | -0.45 |
| CC(C)OCc1ncn2c1CN(Cc1cccs1)CCC2 | 16.22 |

From ChEMBL document CHEMBL4513216, “Probing the Open Global Health Chemical Diversity Library for Multistage-Active Starting Points for Next-Generation Antimalarials” (ACS Infect Dis, 2020)
